# CHO-K1 Ca ag = counter-screen for M1 agonists: effect in parental CHO-K1 cells | activation, % at 3 µM | AID 602248 | hit rate 0.48% among 360,000 | Fluo-8 calcium fluorescence; scaled to maximal ATP response, vehicle zero; in the data active = activation above about 15%;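 also: untransfected CHO-K1 host cells lacking M1 receptor as counterscreen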
# M1 PAM = potentiates human M1 receptor response to acetylcholine; AID 588819; P11229; activation, % at 3 µM; hit rate 0.088% among 360,000; CHO-K1 hM1, Fluo-8 calcium fluorescence, ACh EC20; 0% = ACh EC20, 100% = maximal ACh; in the data active = activation above about 19%, passing the limit was not always enough
# Target sequence (P11229 whole entry, looked up): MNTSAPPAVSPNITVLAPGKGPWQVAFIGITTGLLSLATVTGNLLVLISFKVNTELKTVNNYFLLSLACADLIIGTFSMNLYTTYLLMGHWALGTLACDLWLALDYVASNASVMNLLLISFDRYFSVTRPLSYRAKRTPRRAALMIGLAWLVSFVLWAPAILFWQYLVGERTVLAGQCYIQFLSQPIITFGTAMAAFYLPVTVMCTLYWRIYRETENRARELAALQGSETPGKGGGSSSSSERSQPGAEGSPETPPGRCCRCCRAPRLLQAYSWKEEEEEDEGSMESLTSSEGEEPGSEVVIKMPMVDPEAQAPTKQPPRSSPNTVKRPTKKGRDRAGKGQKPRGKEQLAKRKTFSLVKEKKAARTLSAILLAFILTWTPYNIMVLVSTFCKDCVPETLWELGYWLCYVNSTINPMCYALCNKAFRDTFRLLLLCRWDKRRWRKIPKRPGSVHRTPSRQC
# CHRM1 antagonist = blocks human M1 muscarinic receptor; AID 588852; CHO-K1 hM1, Fluo-8 calcium fluorescence, ACh EC80 antagonist; hit rate 1.3% among 360,000; inhibition, % at 3 µM;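 active = percent inhibition above its own plate's cutoff, namely the mean of that plate's compound wells plus 3 SD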;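 also: peak over basal fluorescence ratio during 140 s after agonist addition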
# CHO-K1 Ca antag = nonselective inhibitor or artifact in parental CHO-K1 cells; inhibition, % at 3 µM; AID 602250; ATP-induced calcium, Fluo-8 fluorescence; hit rate 0.6% among 360,000;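 active = inhibition above a per-plate cutoff, the plate's mean sample inhibition plus 3 SD, cut at about 24% in these data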
# CHRM1 agonist = human M1 muscarinic receptor agonism; P11229; CHO-K1 hM1, Fluo-8 calcium fluorescence, agonist mode; 0% DMSO, 100% acetylcholine EC100; activation, % at 3 µM; hit rate 0.33% among 360,000;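 active = activation above the run's mean compound activation plus 3 SD, cut at about 16% in these data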;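 also: peak over basal fluorescence ratio within a 140 s kinetic read after compound addition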
# M1 PAM parental = nonselective activator or artifact in parental CHO-K1 calcium assay; AID 602247; hit rate 0.02% among 360,000; ATP EC20, Fluo-8 calcium fluorescence; 0% at ATP EC20, 100% at ATP max; activation, % at 3 µM;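 active = activation above the run cutoff, the mean activation of all test compounds plus 3 SD, cut at about 40% in these data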;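 also: peak over basal fluorescence ratio in a 140 s read after ATP addition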
# Numbers stand for hits; i = inactive. Compounds with a hit are over-represented: about 2.3% of the library has one in this group of screens.
SMILES,CHO-K1 Ca ag,M1 PAM,CHRM1 antagonist,CHO-K1 Ca antag,CHRM1 agonist,M1 PAM parental
CC(C)(C)c1ccc(C(=O)Nc2cccc([N+](=O)[O-])c2)cc1,i,i,i,i,i,i
COC(=O)COc1ccc(C2NC(=O)NC(c3ccccc3)=C2C(C)=O)cc1Br (stereo not given),i,i,i,i,i,i
CN1C(=O)C(CCC(=O)O)NC1=S (stereo not given),i,i,i,i,i,i
Cc1ccc(NC(=O)COc2ccccc2C(N)=O)cc1S(=O)(=O)N1CCCCCC1,i,i,33,27,i,i
COc1ccc(Cc2nc3ccccc3[nH]2)cc1OC,i,i,i,47,i,i
CC(C)C(=O)N[C@@H]1c2ccccc2CC[C@@H]1O,i,i,i,i,i,i
COc1ccc(NC(=S)N(CCCN2CCCC2)Cc2cccs2)cc1,i,i,55,i,i,i
C=CCN1CCN(c2ccncc2S(=O)(=O)N2CCCCC2)CC1,i,i,31,i,i,i
CC1CN(C(=O)Cn2cc(S(=O)(=O)CC(=O)N3CCOCC3)c3ccccc32)CC(C)O1 (stereo not given),i,i,i,i,i,i
Cc1ccc(S(=O)(=O)c2c(C)cc(C)[nH]c2=O)c(C)c1,i,i,i,i,i,i
O=C(N/N=C/c1cc2ccccc2nc1Cl)/C(=C/c1cccs1)NC(=O)c1ccccc1,i,i,i,i,i,i
COCCCNC(=O)N1c2ccccc2Sc2ccccc21,i,i,i,i,i,i
O=S(=O)(NC1CCCCC1)c1ccc(N2CCOCC2)nc1,19.3,i,i,i,i,i
CNc1c2cccc(C)c2nc2c(C(=O)NCCN(C)C)cccc12,i,i,i,i,i,i
NS(=O)(=O)c1cccc(NC(=O)CSc2nnc(NC3CC3)s2)c1,i,i,i,i,i,i
O=C(N/N=C/c1ccc(F)cc1)c1sccc1OCc1ccc(F)cc1,i,i,i,i,i,45
O=C(NCC(c1ccco1)N1CCCC1)c1ccc(Cl)c(S(=O)(=O)N2CCc3ccccc32)c1 (stereo not given),i,i,i,i,i,i
Cc1csc2ncnc(NNC(=O)c3ccc(Cl)cc3)c12,19,i,43,i,i,i
CC(=O)Nc1ccc(/C=C/c2nc(-c3ccccc3O)n[nH]2)cc1,i,i,i,i,i,i
CCOC(=O)/C(=C\c1ccccc1)C(=O)CCN1CCOCC1,i,i,i,i,i,i
CCOC(=O)C1CCN(CCC(=O)Nc2cccc(Cl)c2C)CC1,i,i,i,i,i,i
Cc1cc(C)nc(NC(=NCCc2c[nH]c3ccccc23)NC(=O)c2ccco2)n1,i,i,29,i,i,i
Cc1ccc(NC(=O)c2cnc(N3CCN(c4ccccn4)CC3)c3ccccc23)c(Br)c1,i,i,32,26,i,i
CCOC(=O)N1CCC(NCCNC(=O)c2ccccc2)CC1,i,i,47.5,i,52.5,i
CC(=O)c1cccc(N/C=C\c2nnnn2-c2ccc(F)cc2)c1,15.2,i,i,i,i,i
SMILES,CHO-K1 Ca ag,M1 PAM,CHRM1 antagonist,CHO-K1 Ca antag,CHRM1 agonist,M1 PAM parental
CN(C(=O)c1ccc(NC(=O)Cc2ccccc2)cc1)c1ccccc1,i,i,i,i,i,i
S=C(NCc1ccc(Cl)cc1)Nc1ccncc1,20.7,i,44.5,30.6,i,i
CCOC(=O)c1cc2c(OC)c(OC)ccc2c2[nH]cc(C#N)c(=O)c12,i,i,i,i,i,i
Cc1nc2nc(SCC(=O)NCCCN3CCCC3)nn2c(C)c1Cc1ccccc1Cl,i,i,81,i,i,i
CNc1nc(Oc2ccccc2C(=O)OC)nc(SC)n1,i,i,i,30,i,i
NCCCCC(N)c1cn([C@@H](CCC(=O)O)C(=O)N2CCNCC2)nn1 (stereo not given in full),i,i,i,i,i,i
N#CC1=C(N)OC2=C(CC/C2=C\c2ccccc2Cl)C1c1ccccc1Cl (stereo not given),i,i,i,i,i,i
O=c1c2ccccc2nnn1CSc1nnc(COc2ccc(Cl)cc2)n1Cc1ccco1,i,i,i,i,i,i
O=C(CN1CCN(Cc2ccccc2Cl)CC1)N/N=C/C=C\c1ccccc1[N+](=O)[O-],i,i,i,i,i,i
O=C(Cn1nc(C(=O)O)c2ccccc2c1=O)Nc1cccc(S(=O)(=O)N2CCCCC2)c1,i,i,24.0,i,i,i
CCOC(=O)c1sc(NC(=O)CN2C(=O)NC3(CCCCCCC3)C2=O)c(C(=O)OCC)c1C,i,i,i,i,i,i
CC(C)N(CC#CCC(O)(c1ccccc1)c1ccccc1)CCO,i,i,i,i,i,i
O=C(Nc1cccc([N+](=O)[O-])c1)c1ccc2c(c1)C(=O)N(c1ccccn1)C2=O,i,i,i,i,i,i
CCC(C)NC(=O)CCS(=O)(=O)c1ccc(Br)s1 (stereo not given),i,i,i,i,i,i
COc1ncnc2c1ncn2CCCN1CCN(Cc2ccc(C)cc2)CC1,i,i,28,i,i,i
COC(=O)c1cc2c(cc1Cl)N1CCCCCC1=NS2(=O)=O,i,i,i,24,i,i
COc1cccc(NC(=O)C2(S(=O)(=O)c3ccc(Cl)cc3)CC2)c1,i,i,i,i,i,i
COc1ccc(C2=NNC(=O)C2(C)Br)cc1 (stereo not given),i,i,i,i,i,i
COc1cc(CN2CCC(C(=O)N3CCN(c4ccccc4F)CC3)CC2)cc(OC)c1O,i,i,i,33,i,i
O=C(CN1CCCC(O)C1)N1c2ccccc2Sc2ccc(C(F)(F)F)cc21 (stereo not given),i,i,98.9,i,i,i
O=[N+]([O-])c1cccc(/C(=N/N=C/c2ccccc2Br)C23CN4CN(CN(C4)C2)C3)c1,i,i,43,i,i,i
Cn1c(=O)c2[nH]c(CCCCCCCCc3nc4ccccc4[nH]3)nc2n(C)c1=O,i,i,37.5,i,i,i
O=C(Nc1cccc(Cl)c1)ON=C1c2ccccc2-c2ccccc21,i,i,29,i,i,i
COc1cccc(CNS(=O)(=O)c2cc3c(cc2Cl)NC(=O)CO3)c1,i,i,i,i,i,i
CCOC(=O)c1ccccc1NC(=O)COC(=O)CCNS(=O)(=O)c1cccs1,i,i,i,i,i,i
